Assay results reported in PubChem BioAssay AID1159580 (chemical genetic matrix, 2015).
Among all 5,500 compounds or so, about 2,000 (36%) were called active. About 18% were inconclusive and are not listed. No stated cut-off is given here; in the data, active means normalized growth mostly below about 0.91 (no sharp cut-off); inconclusive means no clear call, values can overlap the other calls; inactive means mostly above about 0.92. The list shows a part of the results.

Assay: chemical genetic growth profiling, strain panel (AID 1159580);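 further: tested at 20 µM; growth read once vehicle control cultures reached saturation at 30 °C; 1 = growth at the plate median or of vehicle wells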
Conditions: S. cerevisiae deletion strains, growth OD

Measured: normalized growth

CC[C@@]1(O)C[C@H](O)c2c(cc3c(c2O)C(=O)c2c(O)ccc(O)c2C3=O)[C@H]1C(=O)OC
active: locus YJL187C, strain SWE1 (second series), stronger effect = lower value 0.344 | locus YJR043C, strain POL32, stronger effect = lower value 0.696 | locus YKL009W, strain mrt4, stronger effect = lower value 1.54 [resistant] | locus YKL085W, strain MDH1 (second series), stronger effect = lower value 0.818 | locus YKL085W, strain MDH1, stronger effect = lower value 0.818 | locus YKL160W, strain elf1, stronger effect = lower value 0.9 | locus YKR001C, strain vps1, stronger effect = lower value 0.354 | locus YLR027C, strain aat2, stronger effect = lower value 0.869 | locus YLR039C, strain RIC1, stronger effect = lower value 0.395 | locus YLR058C, strain SHM2, stronger effect = lower value 0.643 | locus YLR221C, strain rsa3, stronger effect = lower value 0.901 | locus YLR258W, strain gsy2, stronger effect = lower value 0.9 | locus YLR262C, strain YPT6 (second series), stronger effect = lower value 0.795 | locus YLR268W, strain sec22, stronger effect = lower value 0.545 | locus YLR320W, strain mms22, stronger effect = lower value 0.216 | locus YLR418C, strain cdc73, stronger effect = lower value 0.56 | locus YML016C, strain PPZ1, stronger effect = lower value 0.815 | locus YML032C, strain rad52, stronger effect = lower value 0.175 | locus YML124C, strain tub3, stronger effect = lower value 0.808 | locus YMR058W, strain fet3, stronger effect = lower value 0.815 | locus YMR078C, strain ctf18, stronger effect = lower value 0.335 | locus YMR223W, strain ubp8, stronger effect = lower value 0.602 | locus YNL067W, strain RPL9B, stronger effect = lower value 0.691 | locus YNL209W, strain ssb2, stronger effect = lower value 0.895 | locus YNL233W, strain BNI4, stronger effect = lower value 0.511 | locus YNL248C, strain rpa49, stronger effect = lower value 0.706 | locus YNL250W, strain rad50, stronger effect = lower value 0.144 | locus YNL271C, strain bni1, stronger effect = lower value 0.885 | locus YNL298W, strain CLA4, stronger effect = lower value 0.891 | locus YNL307C, strain MCK1, stronger effect = lower value 0.785 | locus YNL322C, strain KRE1, stronger effect = lower value 0.751 | locus YNR052C, strain pop2, stronger effect = lower value 0.666 | locus YOL147C, strain pex11, stronger effect = lower value 0.802 | locus YOR061W, strain CKA2, stronger effect = lower value 0.793 | locus YOR069W, strain VPS5, stronger effect = lower value 0.577 | locus YOR070C, strain gyp1, stronger effect = lower value 0.877 | locus YOR083W, strain WHI5, stronger effect = lower value 0.806 | locus YOR106W, strain vam3, stronger effect = lower value 0.593 | locus YOR136W, strain idh2, stronger effect = lower value 0.877 | locus YOR144C, strain elg1, stronger effect = lower value 0.812 | locus YOR184W, strain ser1, stronger effect = lower value 0.426 | locus YOR270C, strain vph1, stronger effect = lower value 0.409 | locus YPL051W, strain arl3, stronger effect = lower value 0.685 | locus YPL055C, strain LGE1, stronger effect = lower value 0.146 | locus YPL106C, strain sse1, stronger effect = lower value 1.21 [resistant] | locus YPR141C, strain kar3, stronger effect = lower value 0.912 | locus YPR163C, strain tif3, stronger effect = lower value 0.72 | locus YPR167C, strain met16, stronger effect = lower value 0.597 | strain wtn01, stronger effect = lower value 0.703
inactive: locus YJL168C, strain set2, stronger effect = lower value 0.942 | locus YJR066W, strain TOR1, stronger effect = lower value 0.941 | locus YKR026C, strain gcn3, stronger effect = lower value 0.994 | locus YKR091W, strain srl3, stronger effect = lower value 1 | locus YLL001W, strain dnm1, stronger effect = lower value 0.953 | locus YLL026W, stronger effect = lower value 0.956 | locus YLL041C, strain sdh2, stronger effect = lower value 0.982 | locus YLR102C, strain apc9, stronger effect = lower value 0.984 | locus YLR113W, strain HOG1, stronger effect = lower value 0.971 | locus YLR342W, strain FKS1 (second series), stronger effect = lower value 0.857 | locus YLR342W, strain FKS1, stronger effect = lower value 0.958 | locus YLR357W, strain rsc2, stronger effect = lower value 1.01 | locus YLR370C, strain arc18, stronger effect = lower value 0.96 | locus YLR371W, strain rom2, stronger effect = lower value 0.991 | locus YLR384C, strain iki3, stronger effect = lower value 1.02 | locus YML120C, strain ndi1, stronger effect = lower value 0.962 | locus YMR125W, strain sto1, stronger effect = lower value 1.08 | locus YMR129W, stronger effect = lower value 0.997 | locus YMR205C, strain PFK2, stronger effect = lower value 0.983 | locus YMR231W, strain pep5, stronger effect = lower value 1.01 | locus YMR307W, strain GAS1, stronger effect = lower value 0.641 | locus YNL071W, strain lat1, stronger effect = lower value 0.932 | locus YNL183C, strain NPR1, stronger effect = lower value 0.929 | locus YNL322C, strain KRE1 (second series), stronger effect = lower value 0.919 | locus YNR049C, strain mso1, stronger effect = lower value 0.976 | locus YOL012C, strain htz1 0.287 | locus YOR001W, strain rrp6, stronger effect = lower value 0.943 | locus YOR080W, strain dia2, stronger effect = lower value 0.941 | locus YOR231W, strain MKK1, stronger effect = lower value 0.981 | locus YOR265W, strain rbl2, stronger effect = lower value 0.938 | locus YOR290C, strain snf2, stronger effect = lower value 0.911 | locus YOR316C, strain cot1, stronger effect = lower value 1 | locus YPL078C, strain atp4, stronger effect = lower value 0.961 | locus YPL240C, strain hsp82, stronger effect = lower value 0.979 | locus YPL256C, strain CLN2, stronger effect = lower value 0.995 | locus YPR119W, strain clb2, stronger effect = lower value 0.952
